Laboratory results reported in paper PMC5540273 (PLoS ONE, 2017).

Key:
Settings in all cases: concentration: 1 μM, replicates: in singlicate; n = 1
SRMS = tested on: SRMS
SRPK1 = tested on: SRPK1
SRPK2 = tested on: SRPK2
SRPK3 = tested on: SRPK3
STK16 = tested on: STK16
STK33 = tested on: STK33
STK35 = tested on: STK35
STK36 = tested on: STK36
STK39 = tested on: STK39
SYK = tested on: SYK
SgK110 = tested on: SgK110
TAK1 = tested on: T1, TAK1
T1 construct: gene MAP3K7

TAOK1 = tested on: TAOK1
TAOK2 = tested on: TAOK2
TAOK3 = tested on: TAOK3
TBK1 = tested on: TBK1
TEC = tested on: TEC
TESK1 = tested on: TESK1
TGFBR1 = tested on: TGFBR1
TGFBR2 = tested on: TGFBR2
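Further: KINOMEscan kinase panel screen.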

Compound	%Inh (SRMS) [%]	%Inh (SRPK1) [%]	%Inh (SRPK2) [%]	%Inh (SRPK3) [%]	%Inh (STK16) [%]	%Inh (STK33) [%]	%Inh (STK35) [%]	%Inh (STK36) [%]	%Inh (STK39) [%]	%Inh (SYK) [%]	%Inh (SgK110) [%]	%Inh (TAK1) [%]	%Inh (TAOK1) [%]	%Inh (TAOK2) [%]	%Inh (TAOK3) [%]	%Inh (TBK1) [%]	%Inh (TEC) [%]	%Inh (TESK1) [%]	%Inh (TGFBR1) [%]	%Inh (TGFBR2) [%]
COC(=O)c1c(-c2ccccc2)c2cc(Cl)ccc2c(=O)n1Cc1ccc(S(C)(=O)=O)cc1	0	10	6	0	0	0	15	15	0	3	46	17	0	0	0	20	0	0	7	5
CCc1nc(-c2cccc(C)c2)c(-c2ccnc(NC(=O)c3ccccc3)c2)s1	0	0	0	0	6	12	0	–	0	0	18	35	0	0	0	10	18	0	32	0
COc1ccc(NC(=O)c2ccc(-c3cc(-c4nnc(C)o4)ccc3C)cc2)cc1 [GW595885]	0	0	0	8	7	0	0	0	21	27	13	0	0	0	0	0	2	24	6	0
CNc1nccc(-c2c(-c3ccc(F)cc3)ncn2CCCN2CCOCC2)n1 [SB-222516]	0	19	0	0	0	21	0	0	8	0	7	0	0	0	0	5	33	10	0	16
COc1cc2ncnc(Nc3ccc(OCc4ccccc4Br)c(Cl)c3)c2cc1OC.Cl [GI261590]	0	0	32	5	6	0	18	0	7	33	0	0	0	0	0	10	21	33	27	0
Clc1cccc(-c2nc(Nc3ccncc3)c3ccccc3n2)c1 [GW873004]	2	–	43	0	0	26	0	3	0	33	38	0	0	4	0	11	17	19	–	17
Clc1cc(Nc2ncnc3cc[nH]c23)ccc1OCc1ccccn1	0	0	0	19	35	9	0	12	8	8	0	9	0	0	0	4	0	7	15	0
N#Cc1ccc(Oc2ccc(Nc3ncnc4cc[nH]c34)cc2Cl)cc1	0	0	0	0	36	27	27	10	15	13	0	7	0	0	0	24	0	5	1	5
CS(=O)(=O)CCNCc1nc(-c2ccc3ncnc(Nc4ccc(OCc5cccc(F)c5)c(Cl)c4)c3c2)cs1.Cl [GW583340]	0	2	0	0	8	0	0	0	1	18	0	0	0	0	0	14	0	80	0	0
CN1c2ccc(-c3ccc(C(=O)NCCO)cc3)cc2-c2[nH]ncc2S1(=O)=O	0	12	5	1	2	9	26	30	13	41	0	63	0	30	0	31	1	17	0	0
CN1CCC(n2cnc(-c3ccc(F)cc3)c2-c2ccnc(NC3CCNCC3)n2)CC1 [SB-229482]	28	0	27	16	12	0	0	24	47	0	0	34	0	0	0	0	0	7	28	16
Cc1cc(N2CCC(NS(=O)(=O)c3ccc(F)cc3)CC2)nc(Nc2cccc(C#N)c2)n1.O=C(O)C(F)(F)F [GSK1653537]	0	15	0	18	0	0	0	0	1	19	6	0	0	0	0	1	0	9	0	11
